# Assay results: the supplement of paper PMC9334596
# “And” between values parts separate entries of the source, which are not always exact repeats. Equal values may be shown once. The full ranking holds about 5,300 compounds; the median of “PER2::LUC luminescence relative to vehicle control” is about 0.96, and the highest 2% start at about 1.3. What follows is part of a selection rich in the highest values, with near analogues and random picks from the rest.
# Test system: mPer2Luc MEF
# Experiment: PER2::LUC luminescence relative to vehicle control (fold of vehicle); higher = higher PER2::LUC reporter signal
# Settings: 10 µM
# How it was run: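 Mouse embryonic fibroblasts carrying the mPer2Luc reporter were seeded at ~3000 cells per well in 384-well plates, 48 h before compounds from commercial libraries were added at 10 μM. Cells were grown in DMEM with 10% FBS at 37 °C and 5% CO2. Luminescence was read with the ONE-Glo luciferase assay system 24 h and 30 h after treatment, followed by an alamarBlue viability assay. The value is PER2::LUC luminescence as fold of vehicle control.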
SMILES,PER2::LUC luminescence (time after treatment 24 h),PER2::LUC luminescence (time after treatment 30 h)
CCN(CC)C(=O)C(c1ccccc1)N1CCN(c2ccc(NC(=O)c3ccccc3-c3cccnc3)cc2F)CC1 (configuration not stated),0.968,1.09
O=C(O)c1ccccc1,0.918,0.766
C=CCCCCCCCCCCCC(O)CC(O)COC(C)=O (configuration not stated),0.894,0.95
CC(C)=CCc1c(O)ccc(C(=O)/C=C/c2ccc(O)cc2)c1O,0.904,0.903
CC1(C)CC(NC(=O)C(=O)Nc2ccc(Br)cc2)CC(C)(C)N1,0.875,0.928
CC1=C(/C=C/C(C)=C/C=C/C(C)=C/C=C/C=C(C)/C=C/C=C(C)/C=C/C2=C(C)CCCC2(C)C)C(C)(C)CCC1,1.07,0.941
Cc1cnc(-c2cnc(NCCNc3ccc(C#N)cn3)nc2-c2ccc(Cl)cc2Cl)[nH]1,1.56,1.06
O=C(O)c1ccc(S(=O)(=O)N(Cl)Cl)cc1,0.921,1.67
CCCCCCOc1ccccc1C(N)=O,1.33,1.53
O=C(O)c1ccc2cc(-c3ccc(O)c(C45CC6CC(CC(C6)C4)C5)c3)ccc2c1,1.59,1.63
Nc1ccc(C(=O)Oc2ccccc2)c(O)c1,0.958,1.54
CC(C)C[C@H](NC(=O)OCc1ccccc1)C(=O)N[C@@H](CC(C)C)C(=O)NCC(=O)CNC(=O)[C@H](CC(C)C)NC(=O)[C@H](CC(C)C)NC(=O)OCc1ccccc1,1.01,0.909
CC(C)c1cc2c(cc1S(=O)(=O)O)[C@@]1(C)CCC[C@@](C)(C(=O)O)[C@@H]1CC2,1.03,1
Cc1cc2sc(NC(=O)Cc3ccccc3)nc2cc1Cl,1.02,1.38
CC(=O)OC[C@@]1(O)C[C@@]23CC[C@@H]4c5ccoc5C=C[C@@]4(C)[C@@H]2CC[C@@H]1C3,1.02,0.958
CC(C(=O)O)c1ccc2c(c1)CC(=O)c1ccccc1S2 (configuration not stated),1.05,1.08
O=C[C@H](O)[C@H](O)CO,0.921,0.987
Cc1ccc(NC(=O)c2cccc(N(C)C)c2)cc1NC(=O)c1ccc(O)cc1,1.1,1.56
OC1c2ccccc2N=C2CCCN21 (configuration not stated),0.854,0.868
O=c1c(-c2ccc(O)cc2)coc2cc(O)ccc12,0.822,0.788
CN(C)CC1CCC2=C(C1=O)C(c1ccc(Cl)c(Cl)c1)C1=C(CCC(CN(C)C)C1=O)O2 (configuration not stated),1.15,1.08
C[C@@H](O)[C@H]1C(=O)N2C(C(=O)O)=C(SC3CN(C4=NCCS4)C3)[C@H](C)[C@H]12,1.03,1.01
c1nc(CC2CCNCC2)c[nH]1,0.32,0.4
O=C(Oc1ccccc1C(=O)O)c1ccccc1O,1.15 and 0.613,1.16 and 0.995
CC(C(=O)O[C@]12CCC[C@H](CC1)N2C)c1ccc(Br)cc1 (some centres not stated),0.821,0.934
CC1=C([C@@H]2C=C3[C@@H](CC[C@]4(C)[C@@H]([C@H](C)CCCC(C)C)CC[C@@H]34)n3c(=O)n(-c4ccccc4)c(=O)n32)C[C@@H](O)C[C@@H]1O,0.94,0.899

SMILES,PER2::LUC luminescence (time after treatment 24 h),PER2::LUC luminescence (time after treatment 30 h)
Cc1ncc([N+](=O)[O-])n1C,1.13,0.998
O=C1c2ccccc2C(=O)c2oc(-c3ccccc3)nc21,1.15,0.538
CCNCCNC(=O)c1c(C)[nH]c(/C=C2\C(=O)Nc3ccc(F)cc32)c1C,0.42,0.619
Cn1nnc(-c2ccc(-c3ccc(N4C[C@@H](CO)OC4=O)cc3F)cn2)n1,1.01,1.09
CCOC(=O)c1ccc(N(C)c2csc(-c3ccccc3)n2)cc1,1.19,1.58
COc1cc(Nc2nc3c(s2)CCCC3c2ccc(F)cc2)ccc1-n1cnc(C)c1 (configuration not stated),1.05,1.02
CC(C)=CC[C@@H](OC(=O)C=C(C)C)C1=CC(=O)c2c(O)ccc(O)c2C1=O,1.03,1.03
CC(C)c1ccc2oc3nc(N)c(C(=O)O)cc3c(=O)c2c1,1.07,1.49
CN1CC(=O)N=C1NC(=O)Nc1cccc(Cl)c1,0.949,1.1
CC1=CC(=O)C2=C(C)CC[C@@H]3[C@H](OC(=O)[C@H]3C)[C@@H]12,0.959,0.978
CC(CC(=O)O)C(N)C(=O)O (racemic),0.979,0.922
O=C(Nc1ccccc1)c1ccccc1O,1.27,1.08
COc1cccc(-c2cc(=O)c3cc(OC)ccc3o2)c1,1.22,1.49
CCS(=O)(=O)N1CC(CC#N)(n2cc(-c3ncnc4[nH]ccc34)cn2)C1,1.09 and 0.875,1.24 and 1.03
CC(=O)Nc1ccccc1,0.881,1.21
COc1ccc(C2=N[C@@H](c3ccc(Cl)cc3)[C@@H](c3ccc(Cl)cc3)N2C(=O)N2CCNC(=O)C2)c(OC(C)C)c1 (racemic),0.971,0.948
Oc1nc2cc(Cl)c(Cl)cc2nc1O,0.684,0.69
O=c1oc2ccc(O)cc2c2c1NCCC2,0.764,1.05
COc1c(O)cc(O)c2c(=O)cc(-c3ccccc3)oc12,1.03,1.02
NCCCC[C@H](NC(=O)[C@@H]1CCCN1C(=O)[C@@H]1CSSC[C@H](N)C(=O)N[C@@H](Cc2ccccc2)C(=O)N[C@@H](Cc2ccccc2)C(=O)N[C@@H](CCC(N)=O)C(=O)N[C@@H](CC(N)=O)C(=O)N1)C(=O)NCC(N)=O,1.08,1.13
C[C@@H]1O[C@@H](O[C@H]2[C@H](Oc3cc(O)c4c(=O)c(O)c(-c5ccc(O)cc5)oc4c3)O[C@H](CO)[C@@H](O)[C@@H]2O)[C@H](O)[C@H](O)[C@H]1O,1.24,0.968
CC1=C(/C=C/C(C)=C/C=C/C(C)=C/C(=O)O)C(C)(C)CCC1O (configuration not stated),0.928,1.06
CNC(=O)c1cc(Oc2ccc(NC(=O)Nc3ccc(Cl)c(C(F)(F)F)c3)c(F)c2)ccn1,0.831 and 0.772,0.697 and 0.731
CN1CCCN=C1/C=C/c1cccs1,1.2 and 1.03,0.92 and 1.16
COc1ccc(-c2coc3cc(O)ccc3c2=O)c(OC)c1,1.02,1.05
N[C@H](CCC(=O)O)C(=O)O,1.1,1.01

SMILES,PER2::LUC luminescence (time after treatment 24 h),PER2::LUC luminescence (time after treatment 30 h)
O=C(Nc1ccc(S(=O)(=O)Nc2ccccc2Cl)c(Cl)c1)c1ccccn1,0.992,1.06
CC(=Cc1ccc(C(=O)O)cc1)c1ccc2c(c1)C(C)(C)CCC2(C)C,1.66,1.52
O=c1c(O)c(-c2cc(O)c(O)c(O)c2)oc2cc(O)cc(O)c12,1.22,1.34
NC(=NC12CC3CC(CC(C3)C1)C2)Nc1ccc(I)cc1,1.06,0.918
CCN1CCN(Cc2ccc(NC(=O)Nc3ccc(Oc4cc(NC)ncn4)cc3)cc2C(F)(F)F)CC1,0.107,0.14
NCC(O)c1ccc(O)c(O)c1 (configuration not stated),1.47,1.55
CCCCOC(=O)OCCCC,1,1.02
CC(C)c1cc(-c2n[nH]c(=O)n2-c2ccc3c(ccn3C)c2)c(O)cc1O,0.062,0.052
CSc1ccc(OCc2ncc([N+](=O)[O-])n2C)cc1,1.41,1.31
CC[C@@H](C)[C@@H](O)[C@H](C)C(=O)[C@H](C)/C=C(\C)C[C@H](C)[C@@H]1OC(=O)[C@H]1CC,1.06,0.925
NCC(O)c1ccc(O)c(O)c1 (racemic),1.04,1.12
CC1(C)C2CCC1(C)C(O)C2 (configuration not stated),1.1,0.997
O=C(O)c1cc(=O)c2cc(Cl)ccc2[nH]1,0.977,0.883
CC(=O)Nc1ccc(NC(=S)NC(=O)c2ccc(C(C)(C)C)cc2)cc1,0.812,0.973
Nc1ncnc2c1ncn2[C@@H]1O[C@H](CO)C[C@@H]1O,0.952,0.956
Cc1noc(-c2ccc(-c3ccc(CC(=O)O)cc3)cc2)c1NC(=O)OC(C)c1ccccc1Cl (configuration not stated),1.1,1.12
CCN1C[C@H](C)n2c(c(O)c3c(=O)n(Cc4ccc(F)c(Cl)c4)nc(C(=O)NC)c32)C1=O,1.29,1.16
CC(C)Cc1ccc(C(C)C(=O)O)cc1 (racemic),1.12,0.938
O=c1cc(-c2ccccc2)oc2cc(O)ccc12,1.48,1.84
C[C@@H](Nc1cc(NS(=O)(=O)N2CCC2)nc(SCc2cccc(F)c2F)n1)[C@@H](O)CO,1.03,1
O[C@H]1CCN2Cc3ccccc3N=C12,0.987,0.932
Cn1ccc2cc(NC(=O)Nc3cccnc3)ccc21,1.15,0.855
Clc1ccc(N/N=C(/c2ccccc2)c2ccccn2)nc1,0.832,0.785
C[C@@H]1O[C@@H](OC[C@H]2O[C@@H](Oc3cc(O)c4c(c3)O[C@H](c3ccc(O)cc3)CC4=O)[C@H](O)[C@@H](O)[C@@H]2O)[C@H](O)[C@H](O)[C@H]1O,0.957,0.972
O=Cc1c2[nH]c3ccccc3c2cc2[nH]c3ccccc3c12,1.54,1.5
NC(=O)C[n+]1cccc(C(=O)O)c1,1.18,1.08

SMILES,PER2::LUC luminescence (time after treatment 24 h),PER2::LUC luminescence (time after treatment 30 h)
CC[N+]1(C)C2CCC1CC(OC(=O)C1CCC(C(=O)OC3CC4CCC(C3)[N+]4(C)CC)(c3ccccc3)c3ccccc31)C2 (configuration not stated),0.898,0.961
O=c1cc(-c2ccc(O)c(O[C@@H]3O[C@H](CO)[C@@H](O)[C@H](O)[C@H]3O)c2)oc2cc(O[C@@H]3O[C@H](CO)[C@@H](O)[C@H](O)[C@H]3O)cc(O)c12,1.07,1.04
O=C(O)c1cccc(-c2noc(-c3ccccc3F)n2)c1,1.69,2.11
COc1ccc(-c2cc(=O)c3c(OC)c(OC)c(OC)cc3o2)cc1OC,0.736,0.843
COCCOc1nc(N)c2[nH]c(=O)n(Cc3ccccc3)c2n1,1.21,1.13
O=C(O)c1ccc2c(c1)nc(Nc1cccc(Cl)c1)c1ccncc12,0.795,1.39
C#CCN(C)Cc1ccccc1,0.93 and 0.871,0.955 and 0.95
CC(C)[C@H](CO)Nc1nc(Sc2cccc(N)c2)c2ncn(C(C)C)c2n1,0.582,0.686
OCCOCCN1CCN(C(c2ccccc2)c2ccccc2)CC1,0.939,0.9
Nc1ccc(/N=N/c2ccccc2)c(N)n1,1.76,1.7
O=C1Nc2nc(-c3c(O)cccc3OCC3CC3)cc([C@@H]3CCCNC3)c2CO1,0.574,0.66
COc1cc2c(c(OC)c1OC)-c1ccc(OC)c(=O)cc1[C@@H](NC=O)CC2,0.938,0.84
CC1=CC(=O)CC(C)(C)C1(O)/C=C/C(C)=C\C(=O)O (racemic),1.01,1.02
CC1(C)CCC(C)(C)c2cc(NC(=O)c3ccc(C(=O)O)cc3)ccc21,1.77,1.63
CN(CCCNC(=O)c1ccc2nc3c(c(Cl)c2c1)CCCC3)Cc1ccccc1,0.848,0.958
CN(C)[C@@H]1c2onc(OCc3ccccc3)c2C(=O)[C@@]2(O[Si](C)(C)C(C)(C)C)C(=O)C=CC[C@@H]12,0.723,0.75
COc1ccc(-c2cc(=O)c3ccccc3o2)cc1,1.72,1.29
COc1cc(-c2coc3cc(O)c(OC)c(O)c3c2=O)cc(O)c1OC,1.37,1.39
COc1cccc(NCC(O)Cn2c3ccc(Br)cc3c3cc(Br)ccc32)c1 (stereo in doubt),0.88,0.955
O=C(O)Cc1cccc(OCCCN(Cc2cccc(C(F)(F)F)c2Cl)CC(c2ccccc2)c2ccccc2)c1,1.4,1.47
NC1(C(=O)O)CCc2cc(C(=O)O)ccc21 (configuration not stated),0.992,0.984
NC(=O)c1cccc(NC(=O)/C=C/c2c[nH]c3ccccc23)c1,1.08,1.06
Cc1cc(Br)c(O)c2ncccc12,1.19,0.958
